# Assay results: ChEMBL document CHEMBL1157539, “Thousands of chemical starting points for antimalarial lead identification” (Nature, 2010)
# Tests used:
# Type in all cases: functional
# Plasmodium falciparum [1] = experiment: GSK_TCMDC: Inhibition of Plasmodium falciparum 3D7 in whole red blood cells, using parasite LDH activity as an index of growth. Test compounds present at 2uM
# Plasmodium falciparum [2] = experiment: GSK_TCMDC: Inhibition of Plasmodium falciparum Dd2 in whole red blood cells, using parasite LDH activity as an index of growth. Test compounds present at 2uM
# HepG2 = experiment: GSK_TCMDC: Percent inhibition of human HepG2 cell line. Test compounds present at 10uM.
Compound,Inhibition (Plasmodium falciparum [1]) [%],Inhibition (Plasmodium falciparum [2]) [%],Inhibition (HepG2) [%]
N#Cc1ccc2[nH]cc(CN3CCC4(CC3)CN(CCNCc3ccccc3)C(=O)CO4)c2c1.O=C(O)C(F)(F)F,98,0,0
Oc1c(C(Nc2nc3ccccc3s2)c2ccccc2)ccc2cccnc12 (stereo unspecified),95,83,45
CCCCCCCN(CCCCCCC)CCCC(=O)Nc1ccnc2ccc(OC)cc12.O=C(O)C(=O)O,100,98,43
COc1cc(C(=O)Nc2cccc(-c3nc4ccccc4[nH]3)c2)ccc1OC(C)=O,83,37,16
CCN(CC)CCCCNc1cc(-c2[nH]c(-c3c(Cl)cccc3Cl)nc2-c2ccc3cc(OC)ccc3c2)ccn1.O=C(O)C(F)(F)F,95,93,23
CC(C)C[C@H](NC(=O)[C@H](Cc1ccccc1)NC(=O)CCN1C(=O)COc2ccc(C(=O)O)cc21)C(=O)NC(CC1CCCCC1)C(O)CC(=O)NCCCn1ccnc1.Cl.O (stereo partly specified),99,0,0
O=C(Nc1cccc(CN2CCCN(Cc3ccc4c(c3)OCO4)CC2)c1)c1ccc(-c2ccccc2)cc1.O=C(O)C(F)(F)F,90,19,48
CCCCCC(=O)N1CCOC(CCN2CCC(c3ccccc3)CC2)(c2ccc(Cl)c(Cl)c2)C1 (stereo unspecified),89,51,17
Cc1[nH]c2ccccc2c(=O)c1Br,94,84,2
COc1ccc(-c2ccccc2CNC2Cc3ccccc3C2)cc1S(=O)(=O)NCCN1CCCC1.O=C(O)C(F)(F)F,96,47,18
Cc1cccc2nc(-c3ccc(-c4cccc(CN5CCC(CCN6CCCCC6)CC5)c4)s3)[nH]c12.O=C(O)C(F)(F)F,100,100,99
Cn1nccc1C(=O)NCCNCc1cccc(-c2ccc(-c3nc4cc(C(F)(F)F)ccc4[nH]3)s2)c1.O=C(O)C(F)(F)F,100,99,36
O=C(Nc1ccccc1O)C1CCN(c2ncnc3cc(-c4ccc(F)cc4)sc23)CC1,97,94,10
CCOC(=O)c1c(C)n(-c2ccccc2)c2ccc(OC(=O)c3ccc(S(=O)(=O)N(CC)CC)cc3)cc12,94,63,0
COc1cc(NC(=O)/C=C/c2cccc3cc[nH]c23)ccc1OCCN(C(C)C)C(C)C.Cl,99,51,11
CC1(C)NC(N)=NC(=N)N1OCc1ccc(-c2ccccc2)cc1,95,97,64
Cc1ccc2[nH]ncc2c1N(CC1CCCCC1)c1ccnc(Nc2ccc(OCC(O)CN3CC=CCC3)cc2)n1.O=CO (stereo unspecified),100,79,29
Cc1[nH]c(C)c(-c2ccc(-c3ccccc3F)nc2)c(=O)c1Br,97,97,2
C=C(C)Cn1cc(C2CCN(CCCCNC(=O)c3sc(-c4ccc(Cl)cc4Cl)nc3CO)CC2)c2ccccc21,82,19,22
NS(=O)(=O)c1cccc(-c2ccc3c(O)ncnc3c2)c1,99,100,6
COc1ccc(Nc2nc(NCc3ccco3)c3ccccc3n2)cc1.Cl,99,76,38
CN(Cc1ccc(NC(=O)CCC2CCN(C(=O)/C=C/c3ccc(Cl)c(Cl)c3)CC2)cc1)C1CCOCC1,94,2,10
Cc1ccc(Nc2nc(-c3ccccn3)cs2)nc1,94,97,60
CN1CCN(c2cccc(-c3nnc(-c4cccc(OCC(=O)NCc5ccc(C(F)(F)F)cc5)c4)o3)c2)CC1,98,86,10
COc1ccc2nc3cc(Cl)ccc3c(Nc3ccc(Sc4ccc(Nc5c6ccc(Cl)cc6nc6ccc(OC)cc56)cc4)cc3)c2c1.Cl,92,94,1
Cc1cc(N[C@@H](CC(C)C)C(=O)NCc2cccs2)nc(Nc2ccccc2)n1.O=C(O)C(F)(F)F,100,57,18
COc1cccc(CN2CCCN(Cc3cccc(NC(=O)c4ccc(Cl)c(Cl)c4)c3)CC2)c1.O=C(O)C(F)(F)F,89,11,26
